Measured values taken from PubChem BioAssay AID1259417 (TB Discovery Research, Infectious Disease Research Institute, 2018).
The campaign covered roughly 1,100 compounds. About 760 (69%) were called active. How the calls were made is not given here. So high a share suggests a set chosen from earlier hits. The list shows a part of the results.

Assay: M. tuberculosis growth inhibition, HTS (AID 1259417);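 further: bacteria grown with compound for 5 days at 37 °C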
Settings: stronger effect = higher value, concentration not given here
[1] = M. tuberculosis DsRed fluorescence growth inhibition
[2] = M. tuberculosis growth inhibition

| SMILES | inhibition [1] | inhibition [2] |
| --- | --- | --- |
| O=C(c1ccco1)N(CCCn1ccnc1)c1nc2ccc(Cl)cc2s1 | 97.8% (active) | 99.1% |
| CNC(=O)c1c(NC(=O)c2cccc(C)c2)sc2c1CCC2 | 9.53% (inactive) | -24.5% |
| Oc1ccc(-c2nc3cc4ccccc4cc3nc2-c2ccccc2)cc1 | 19.6% (active) | 37.8% |
| OC(COc1ccc2ccccc2c1)CN1CCCN(CC(O)COc2ccc3ccccc3c2)CC1 (stereo not given) | 37.5% (active) | 79.7% |
| O=C(Nc1nnc(-c2ccc(Cl)cc2)o1)c1ccc([N+](=O)[O-])o1 | 98.3% (active) | 98.8% |
| Cc1cccc(-n2nc([N+](=O)[O-])c(=NCCC3=CCCCC3)n2O)c1 | 101% (active) | 54.8% |
| Cc1ccc(C(C)C)c(OCc2nn(CC(=O)c3ccc(OC(F)F)cc3)c3[n+]2CCCCC3)c1 | 100% (active) | 99.1% |
| Cc1cnc(NC(=O)CSc2ccc(Cl)cc2)s1 | -1.45% (inactive) | -17.5% |
| CC(C)C(=O)Nc1nnc(-c2ccccc2)o1 | 1.9% (inactive) | 2.21% |
| Nc1c(C(=O)Nc2ccc(Br)cc2)sc2nc3c(c(-c4cccs4)c12)CCCC3 | 5.67% (inactive) | -16.7% |
| COc1ccc(C(=O)Nc2nnc(C3=COCCO3)o2)cc1 | -1.74% (inactive) | -16.2% |
| C1=CC2CC1CC2CN1CCC(N(CCc2ccccc2)Cc2ccccc2)CC1 (stereo not given) | 99.4% (active) | 96.9% |
| COc1ccc(OC)c(NC(=O)c2cc3cc(Cl)ccc3oc2=O)c1 | 12.1% (inactive) | 21.1% |
| CCCC(=O)OCCNc1cc(SCc2ccco2)c2nonc2c1[N+](=O)[O-] | 22% (inactive) | 21% |
| c1ccc(CC2CCN(c3nc4ccccc4n4cnnc34)CC2)cc1 | 57.6% (active) | 39.3% |
| COc1ccc(NC(=O)c2ccc(C#CC(C)(C)O)s2)cc1 | 58.8% (active) | 31.9% |
| COc1ccc(OC(C)C(=O)Nc2ccc(I)cc2)cc1 (stereo not given) | 76% (active) | 79.3% |
| COC(=O)Cc1c(C)c2ccc(OCC(=O)OCc3ccccc3)c(C)c2oc1=O | 4.42% (active) | 54% |
| CC1CCc2nc3sc4c(c3c(N)c2C1)CCCC4 (stereo not given) | 99.8% (active) | 99.6% |
| COc1ccc(Cl)cc1NC(=O)CC12CC3CC(CC(C3)C1)C2 | 10.7% (inactive) | 2.06% |
| Cc1cc(NC(=O)CSc2nnc(Cc3ccccc3)o2)no1 | -2.93% (inactive) | 6.89% |
| Cc1ccc(-c2nc(NC(=O)CO)cs2)cc1 | 99.1% (active) | 100% |

| SMILES | inhibition [1] | inhibition [2] |
| --- | --- | --- |
| Cc1ccc2nc(NNC(=O)c3cc4ccccc4oc3=O)sc2c1 | -1.04% (inactive) | 10.6% |
| Cc1c(C)n2c3c(=O)[nH]c(=O)n(C)c3nc2n1-c1ccccc1O | 97.2% (active) | 92.8% |
| Cc1cc(OCCCn2ccnc2)ccc1Cl | 98.9% (active) | 99.6% |
| COC(=O)COc1ccc2c(=O)c(-c3ccc(Cl)cc3)coc2c1 | 78.7% (active) | 94.8% |
| COC(=O)C(CC(C)C)NC(=O)/C=C/c1ccccc1Cl (stereo not given) | 11.6% (inactive) | 28.6% |
| O=C(CSc1nnc(Cc2ccccc2)o1)Nc1ccc2c(c1)OCO2 | 5.38% (inactive) | -1.39% |
| COC(=O)CSc1nc(-c2ccccc2)c2c(c1C#N)CCCC2 | -3.83% (inactive) | -16.2% |
| COc1ccc(-c2c(C)[nH]n3c(=O)c(Cc4ccccc4)c(C)nc23)cc1 | 96.2% (active) | 81.3% |
| Cc1cccc(C(=O)Nc2nnc(C3=COCCO3)o2)c1 | 8.04% (inactive) | 3.45% |
| CCOC(=O)COc1ccc(S(=O)(=O)N2CCc3ccccc3C2)cc1 | 80.1% (active) | 96.9% |
| O=C1CC(c2ccc(Cl)cc2)CC2=C1C(c1ccc(C(F)(F)F)cc1)Nc1ccccc1N2 (stereo not given) | -1.45% (inactive) | -10.1% |
| O=C(CSc1nnc(Cc2ccccc2)o1)NCCc1ccccc1 | 63.5% (active) | 42% |
| Cn1ccnc1C(O)c1cc(C(C)(C)C)c(O)c(C(C)(C)C)c1 (stereo not given) | 22.8% (inactive) | 28.3% |
| O=C(Nc1nnc(-c2ccccc2)o1)c1nc2ccccc2s1 | 94.3% (active) | 94.8% |
| c1ccc(CCNc2nc3ccccc3[nH]2)cc1 | 21.4% (active) | 32.9% |
| Cc1ccc2c(c1)c(-c1ccccc1)c(-c1ccccc1)n2CC(O)CN1CCN(CCO)CC1 (stereo not given) | 23.8% (inactive) | 13.1% |
| Cc1ccc(C(=O)Nc2nc(-c3ccccc3)c(-c3ccccc3)o2)cc1 | 80.4% (active) | 65.6% |
| CCOC(=O)COc1ccc2ccccc2c1C=C(C)[N+](=O)[O-] | 24% (inactive) | 10.8% |
| O=C(CSc1nnc(Cc2ccccc2)o1)Nc1nccs1 | 1.22% (inactive) | -3.79% |
| COc1ccc(-c2nnc(SCC(=O)NCCc3ccccc3)o2)cc1 | 93.3% (active) | 88.5% |
| CC(C)N=c1cc2n(-c3ccc(Cl)cc3)c3ccccc3nc-2cc1Nc1ccc(Cl)cc1 | 100% (active) | 99.5% |
| O=C(Nc1ccccc1-c1ccccc1)C(Cl)(Cl)Cl | 100% (active) | 99.6% |

| SMILES | inhibition [1] | inhibition [2] |
| --- | --- | --- |
| CCCOc1ccc(C2Oc3ccc(Br)cc3C=C2[N+](=O)[O-])cc1OC (stereo not given) | 10.3% (active) | 37.5% |
| Cc1cc(Sc2ncnc(N)c2[N+](=O)[O-])ncn1 | 99.4% (active) | 100% |
| CC(C)(C)C(=O)/C=C/Nc1ccccc1O | 99.2% (active) | 98.5% |
| O=C(Nc1nnc(-c2cc(Cl)ccc2Cl)o1)c1ccc(Br)s1 | 96.9% (active) | 95.6% |
| Cc1cccc(N2CCN(C3=NC(=O)C(=C4CCCCC4)S3)CC2)c1 | 84.8% (active) | 77.9% |
| Cc1ccc(C)c(-c2nnc(NC(=O)C3=COCCO3)o2)c1 | -4.83% (inactive) | -2.72% |
| O=c1c2ccccc2nc(C=Cc2ccc([N+](=O)[O-])o2)n1-c1cccc(O)c1 | 6.18% (inactive) | -1.52% |
| O=c1oc(-c2ccccc2Br)nc2sc3c(c12)CCCC3 | 99.7% (active) | 98.6% |
| O=C(C[n+]1cc(-c2ccc(Cl)cc2)n2c1CCC2)N1c2ccccc2Sc2ccccc21 | 10.7% (inactive) | 3.46% |
| O=C(Nc1nnc(-c2ccco2)o1)c1ccc(Oc2ccccc2)cc1 | 70.2% (active) | 86.6% |
| COc1ccc2nc(C)cc(SCC(=O)OC(C)C)c2c1 | 89.3% (active) | 99.6% |
| CCOC(=O)c1c(NC(=O)C2COc3ccccc3O2)sc2c1CC(C)(C)NC2(C)C (stereo not given) | 29.1% (inactive) | -2.75% |
| COc1cccc(-c2nnc(NC(=O)c3cccc(F)c3)o2)c1 | 89.3% (active) | 93.2% |
| NC(=O)c1c(NC(=O)c2cc3ccccc3oc2=O)sc2c1CCCCCC2 | 3.53% (inactive) | -10.8% |
| CCCc1cc(-c2nc(-c3ccc(Br)cc3)cs2)ccn1 | 98.5% (active) | 100% |
| O=C(c1ccc(Cl)cc1)c1ccc(OCC(O)CN2CCN(Cc3ccccc3)CC2)cc1 (stereo not given) | 8.82% (inactive) | -14% |
| O=C(CC12CC3CC(CC(C3)C1)C2)Nc1ccc(F)c(Cl)c1 | 98.3% (active) | 95.1% |
| Cc1ccc(-c2nnc(NC(=O)c3ccccc3C)o2)c(C)c1 | 84.4% (active) | 87.2% |
| CC(=O)c1ccc(NCCC(=O)c2ccco2)cc1 | 17.6% (active) | 59.4% |
| CCN1CCN(c2ccc(NC(=O)CC34CC5CC(CC(C5)C3)C4)cc2Cl)CC1 | 32.7% (active) | 46.9% |
| O=C(NC(=S)N1CCc2ccccc21)c1ccccc1 | 20.8% (inactive) | 20.4% |
